MITF inh = blocks human microphthalmia-associated transcription factor; AlphaScreen MITF homodimerization, bead proximity signal; inhibition, % at 2.6 µM; 0.91% of 650,000 active; AID 1259374; in the data active means inhibition above about 50%;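 further: 0% = vehicle wells with protein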
Target sequence (O75030 whole entry, looked up): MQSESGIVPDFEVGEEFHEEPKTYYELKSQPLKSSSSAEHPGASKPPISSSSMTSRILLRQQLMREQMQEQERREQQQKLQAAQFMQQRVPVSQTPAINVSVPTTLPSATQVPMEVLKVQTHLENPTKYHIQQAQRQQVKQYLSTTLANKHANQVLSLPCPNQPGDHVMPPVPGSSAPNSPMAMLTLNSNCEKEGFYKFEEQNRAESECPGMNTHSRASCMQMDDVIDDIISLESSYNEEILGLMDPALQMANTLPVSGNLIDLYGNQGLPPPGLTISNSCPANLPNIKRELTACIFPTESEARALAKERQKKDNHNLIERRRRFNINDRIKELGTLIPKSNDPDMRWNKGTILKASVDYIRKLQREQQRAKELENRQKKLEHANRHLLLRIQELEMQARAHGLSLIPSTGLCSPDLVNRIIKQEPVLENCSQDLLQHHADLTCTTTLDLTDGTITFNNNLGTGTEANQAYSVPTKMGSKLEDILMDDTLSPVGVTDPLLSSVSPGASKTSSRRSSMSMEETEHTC
GPR151 activ = activates the human receptor GPR151; activation, % at 11.2 µM; PathHunter beta-arrestin GPR151 cells, luminescence; 1% of 650,000 active; in the data active means activation above about 4.9%;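 further: 0% = median of compound wells and 100% = cells with positive control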
TEAD-YAP block = TEAD-YAP interaction inhibition. 1.4% of 640,000 active. HEK-TIYL cells, TEAD-Gal4/YAP UAS-luciferase luminescence. AID 1259422. inhibition, % at 9.12 µM; in the data active means inhibition above about 32%;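 further: 0% = median of test compound wells and 100% = reference inhibitor wells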
FBW7 act = activators of human E3 ligase FBW7; Q969H0; AlphaScreen FBW7–phospho-cyclin E peptide binding, activator screen; normalized activity (activation), % at 26.1 µM; 0.13% of 650,000 active; in the data active means normalized activity above about 1.9%;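 further: purified mutant Fbw7 with reduced substrate affinity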
GPR151 confirm = confirmation of human GPR151 activators; shares compounds with GPR151 activ; GPR151 PathHunter beta-arrestin cells, luminescence, 90 min; % of EA-reagent control over plate median; activation, % at 11.2 µM; 6,700 tested, under 10 active; AID 1508609;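 active means mean percent activation across replicates above the confirmation screen cutoff of 4.91%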
GPR119 ag = GPR119 activation, counter-screen for GPR151 activators; activation, % at 11.2 µM; GPR119 PathHunter beta-arrestin cells, luminescence, 90 min; 0 = compound-well median, 100 = enzyme-acceptor control; shares compounds with GPR151 activ; 0.3% of 6,700 active;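 active means mean percent activation in the counterscreen above 29.09%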;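 further: counterscreen on off-target GPR119 to flag nonselective hits from the GPR151 activator screen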
An asterisk follows results filed as active. The list is not random: actives were taken first. Their share in the collection is about 3.5%.

How did CCC1CCCCN1CCCNC(=O)Cn1ncc2c(=O)oc3ccc(C)cc3c21 (centres undefined) do in these assays?
MITF inh: -8.0; GPR151 activ: 0.8; TEAD-YAP block: 9.0; FBW7 act: -0.1

What do the screens show for `CCOC(=O)c1c(C)oc2ccc(N(C(=O)c3ccc(C)cc3)S(=O)(=O)c3ccc(C)cc3)cc12`?
MITF inh: 4.8; GPR151 activ: 5.0*; TEAD-YAP block: -6.6; FBW7 act: -0.2; GPR151 confirm: 0.5; GPR119 ag: -2.8

Results for CN1CCCc2cc(C(CNC(=O)NC(C)(C)C)N(C)C)ccc21 (centres undefined) ?
MITF inh: 8.8; GPR151 activ: -0.6; TEAD-YAP block: 1.2; FBW7 act: 0.0

What do the screens show for `COc1ccc(Nc2nc(-c3c[nH]c4ccccc34)cs2)cc1`?
MITF inh: 15.6; GPR151 activ: 5.4*; TEAD-YAP block: -14.6; FBW7 act: -0.1; GPR151 confirm: 0.0; GPR119 ag: -3.1

How did COc1ccccc1C(=O)OCC(=O)Nc1ccc(C#N)cc1 do in these assays?
MITF inh: 16.6; GPR151 activ: 6.1*; TEAD-YAP block: -8.8; FBW7 act: 0.4; GPR151 confirm: 1.4; GPR119 ag: 1.1

How did COc1ccccc1CNC(=O)c1ccc(CNc2c(N3CCCC3)c(=O)c2=O)cc1 do in these assays?
MITF inh: 10.1; GPR151 activ: 4.9*; TEAD-YAP block: 4.9; FBW7 act: 0.2; GPR151 confirm: -1.0; GPR119 ag: -12.5

How did c1cncc(-c2noc(CCC3CCCC3)n2)c1 do in these assays?
MITF inh: -11.6; GPR151 activ: 7.7*; TEAD-YAP block: -5.0; FBW7 act: -0.1; GPR151 confirm: 0.6; GPR119 ag: 2.6

Results for CC(C)Cc1nc(SCC(=O)Nc2ccccc2)c2c(=O)n(C)c(=O)n(C)c2n1 ?
MITF inh: -13.4; GPR151 activ: 8.1*; TEAD-YAP block: 3.6; FBW7 act: -0.1; GPR151 confirm: 0.3; GPR119 ag: 10.8

How did CCCNC(=O)Cn1cnc2c(nnn2-c2cc(C)cc(C)c2)c1=O do in these assays?
MITF inh: 0.2; GPR151 activ: 7.0*; TEAD-YAP block: 8.6; FBW7 act: 0.0; GPR151 confirm: 0.2; GPR119 ag: -1.2

How did Cc1ccc(NC(=O)CSc2nc3[nH]ncc3c(=O)n2-c2ccc(Br)cc2)cc1Cl do in these assays?
MITF inh: -7.0; GPR151 activ: 7.5*; TEAD-YAP block: 22.2; FBW7 act: -0.1; GPR151 confirm: 0.2; GPR119 ag: 9.5

Results for Cc1cc(C)cc(-n2c(SCC(=O)N3CCOCC3)nnc2-c2ccccn2)c1 ?
MITF inh: -9.4; GPR151 activ: 0.6; TEAD-YAP block: 7.5; FBW7 act: -0.1

What do the screens show for `Cc1oc(-c2cccs2)nc1CN1CCCC(CO)(Cc2ccccc2)C1` (centres undefined)?
MITF inh: 5.6; GPR151 activ: 3.0; TEAD-YAP block: -2.6; FBW7 act: 0.1

What do the screens show for `Cc1cc(C)cc(NC(=O)c2ccc(Cl)c(Cl)c2)c1`?
MITF inh: -13.8; GPR151 activ: 5.4*; TEAD-YAP block: -11.3; FBW7 act: -0.1; GPR151 confirm: -0.5; GPR119 ag: -3.6

Results for CCCCNCCCOc1cc(C)ccc1C ?
MITF inh: 2.1; GPR151 activ: 5.0*; TEAD-YAP block: 4.1; FBW7 act: 0.1; GPR151 confirm: 0.4; GPR119 ag: 0.7

What do the screens show for `O=C(N/N=C\c1ccccc1O)c1n[nH]c([N+](=O)[O-])n1`?
MITF inh: 36.7; GPR151 activ: -0.3; TEAD-YAP block: -4.7; FBW7 act: -0.3

Results for COc1ccccc1OCC(=O)Nc1ncc(Cc2ccc(Br)cc2)s1 ?
MITF inh: 11.0; GPR151 activ: 3.4; TEAD-YAP block: 4.3; FBW7 act: 0.8

Results for COc1cc(/C=N/NC(=O)Cc2csc(N3CCOCC3)n2)cc(OC)c1O ?
MITF inh: 0.4; GPR151 activ: -0.2; TEAD-YAP block: 4.2; FBW7 act: 0.1

What do the screens show for `COc1ccccc1C1(NC(=O)CCn2nc(C)cc2C)CCCC1`?
MITF inh: -11.4; GPR151 activ: 5.0*; TEAD-YAP block: 8.4; FBW7 act: 0.1; GPR151 confirm: 0.7; GPR119 ag: -2.6

What do the screens show for `Cc1ccccc1CN[C@H]1C[C@H]2C(=O)N[C@@H](Cc3c[nH]c4ccccc34)C(=O)N2C1`?
MITF inh: -1.0; GPR151 activ: 3.2; TEAD-YAP block: 0.4; FBW7 act: 0.0

Results for CC1CN(c2nc3c(c(=O)[nH]2)CCN(Cc2c(O)ccc4ccccc24)C3)CC(C)O1 (centres undefined) ?
MITF inh: 9.4; GPR151 activ: 5.2*; TEAD-YAP block: 4.0; FBW7 act: 0.0; GPR151 confirm: 0.7; GPR119 ag: 0.5

Results for Cc1cc(N2C(=O)c3ccc(C(=O)N4CCCCC4C)cc3C2=O)no1 (centres undefined) ?
MITF inh: 11.2; GPR151 activ: 2.0; TEAD-YAP block: 6.1; FBW7 act: 0.2

How did Cc1ccc(C)c(N2CCN(C(=O)CCCCCn3c(=S)[nH]c4cc5c(cc4c3=O)OCO5)CC2)c1 do in these assays?
MITF inh: -6.3; GPR151 activ: 0.1; TEAD-YAP block: 0.4; FBW7 act: 0.0

Results for CCOCCCNC(=O)c1ccc(Cl)c([N+](=O)[O-])c1 ?
MITF inh: 4.1; GPR151 activ: -0.4; TEAD-YAP block: 10.7; FBW7 act: -0.1

Results for COc1ccc(-c2cccc(C(N)=O)c2)cc1 ?
MITF inh: 5.4; GPR151 activ: 0.0; TEAD-YAP block: -11.4; FBW7 act: -0.4

What do the screens show for `COC(=O)CSc1cccc2cccnc12`?
MITF inh: -10.6; GPR151 activ: -0.2; TEAD-YAP block: -3.1; FBW7 act: -0.7

What do the screens show for `Nc1ccccc1SC1CC(=O)N(Cc2ccccc2)C1=O` (centres undefined)?
MITF inh: 13.0; GPR151 activ: 7.1*; TEAD-YAP block: -24.0; FBW7 act: 0.3; GPR151 confirm: -0.4; GPR119 ag: -8.7

Results for COc1cc(C2C(C(=O)OC3CCCC3)=C(C)NC3=C2C(=O)CC(c2ccc(Cl)cc2)C3)ccc1OC(C)=O (centres undefined) ?
MITF inh: 4.8; GPR151 activ: 5.5*; TEAD-YAP block: 5.1; FBW7 act: 0.1; GPR151 confirm: -0.1; GPR119 ag: -0.1

Results for O=C(NC(Cc1c[nH]c2ccccc12)C(=O)O)/C(=C\c1ccc(F)cc1)NC(=O)c1ccccc1 (centres undefined) ?
MITF inh: 10.3; GPR151 activ: 0.9; TEAD-YAP block: 2.5; FBW7 act: 0.1

Results for COc1ccc(CCNC(=O)C2CC3CCCN3C23C(=O)N(C)c2ccccc23)cc1OC (centres undefined) ?
MITF inh: 7.1; GPR151 activ: -1.9; TEAD-YAP block: -7.9; FBW7 act: 0.1

How did Cc1ccc(N2CC(=O)Nc3ccccc3S2(=O)=O)cc1 do in these assays?
MITF inh: 13.8; GPR151 activ: 0.6; TEAD-YAP block: -6.8; FBW7 act: -0.1

Bioassay records from PubChem.
